In the supplement of paper PMC7380943:
Where a name gives a salt, the structure may show the parent alone.

Key:
[1] = test system: CLZ3 (HCA2 human fibroblast dual HR-NHEJ reporter); experiment: NHEJ repair efficiency (GFP+ cells) relative to control (log10 fold); higher = more non-homologous end joining; conditions: 5 µM; doxycycline 0.5 ug/mL
[2] = test system: CLZ3 (HCA2 human fibroblast dual HR-NHEJ reporter); experiment: HR repair efficiency (tdTomato+ cells) relative to control (log10 fold); higher = more homologous recombination; conditions: 5 µM; doxycycline 0.5 ug/mL
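For HR repair efficiency (tdTomato+ cells) relative to control in this document: compound given one day before doxycycline, which switches on I-SceI endonuclease expression to create double-strand breaks within the integrated reporter.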
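For NHEJ repair efficiency (GFP+ cells) relative to control in this document: compound given one day ahead of doxycycline, which switches on I-SceI endonuclease to cut the chromosomally integrated reporter and create DSBs.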

Row | Compound | NHEJ repair efficiency (log10) [1] | HR repair efficiency (log10) [2]
1 | C[C@H]1[C@H](C)CC[C@]2(C(=O)O)CC[C@]3(C)C(=CC[C@@H]4[C@@]5(C)CC[C@H](O)C(C)(C)[C@@H]5CC[C@]43C)[C@H]12 [Ursolic Acid] | 0.324 | -0.12
2 | CC1CCC(C(C)C)C(O)C1 (racemic) [dl-Menthol] | 0.0823 | 0.0753
3 | O=c1cc(-c2ccccc2)oc2cc(O)c(O)c(O)c12 [Baicalein] | 0.203 | 0.17
4 | CC(/C=C/C=C(\C)C(=O)O[C@@H]1O[C@H](CO)[C@@H](O)[C@H](O)[C@H]1O)=C\C=C\C=C(C)\C=C\C=C(/C)C(=O)O[C@@H]1O[C@H](CO[C@@H]2O[C@H](CO)[C@@H](O)[C@H](O)[C@H]2O)[C@@H](O)[C@H](O)[C@H]1O [Crocin Ii] | -0.0199 | 0.0485
5 | CC1(C)[C@@H](O)CC[C@]2(C)[C@H]3C(=O)C=C4[C@@H]5C[C@@](C)(C(=O)O)CC[C@]5(C)CC[C@@]4(C)[C@]3(C)CC[C@@H]12 [Glycyrrhetinic Acid] | 0.0065 | 0.158
6 | Nc1ncnc2c1ncn2[C@@H]1O[C@H](CO)C[C@H]1O [Cordycepin] | 0.007 | -0.139
7 | O=c1c(-c2ccc(O)cc2)coc2cc(O)ccc12 [Daidzein] | -0.0789 | -0.15
8 | COc1ccc2c(c1O)-c1c(O)c(OC)cc3c1[C@H](C2)[N+](C)(C)CC3 [Magnoflorine hydrochloride] | -0.0605 | -0.0478
9 | O=C(O)c1cc(O)c2c(c1)C(=O)c1cccc(O)c1C2=O [Rhein] | 0.0809 | -0.07
10 | COC(=O)C1=CO[C@@H](O[C@@H]2O[C@H](CO)[C@@H](O)[C@H](O)[C@H]2O)[C@@H]2[C@@H](C)[C@@H](O)C[C@H]12 [Loganin] | 0.226 | 0.191
11 | O=C(O)/C=C/C(=O)O [Fumaric Acid] | 0.0532 | 0.136
12 | CC1(C)CC[C@]2(C(=O)O)CC[C@]3(C)C(=CC[C@@H]4[C@@]5(C)CC[C@H](O[C@@H]6O[C@H](C(=O)O)[C@@H](O)[C@H](O[C@@H]7OC[C@@H](O)[C@H](O)[C@H]7O)[C@H]6O)C(C)(C)[C@@H]5CC[C@]43C)[C@@H]2C1 [Momordin Ic] | 0.0282 | -0.203
13 | CC1(C)O[C@H]1COc1c2ccoc2cc2oc(=O)ccc12 [Oxypeucedanin] | 0.0689 | 0.0078
14 | O=C(O)c1cc(O)c2c(c1)[C@@H]([C@H]1c3cc(C(=O)O)cc(O)c3C(=O)c3c(O[C@@H]4O[C@H](CO)[C@@H](O)[C@H](O)[C@H]4O)cccc31)c1cccc(O[C@@H]3O[C@H](CO)[C@@H](O)[C@H](O)[C@H]3O)c1C2=O [Sennoside B] | -0.162 | 0.0301
15 | OC[C@H]1OC(O)[C@H](O)[C@@H](O)[C@H]1O (stereo partly drawn) [D-Galactose] | 0.00385 | -0.0597
16 | O=C(O[C@@H]1Cc2c(O)cc(O)cc2O[C@H]1c1cc(O)c(O)c(O)c1)c1cc(O)c(O)c(O)c1 [(-)Gallocatechin gallate] | -0.12 | 0.0198
17 | C[C@@H]1C(=O)O[C@H](C)[C@H]1C[C@@H](O)[C@](C)(O)[C@H]1CC[C@@]2(O)C3=CC(=O)[C@@H]4C[C@@H](O)[C@@H](O)C[C@]4(C)[C@H]3CC[C@]12C [Cyasterone] | 0.00995 | 0.0455
18 | CC1(C)CC[C@]2(C(=O)O)CC[C@]3(C)C(=CC[C@@H]4[C@@]5(C)CC[C@H](O)[C@@](C)(CO)[C@@H]5CC[C@]43C)[C@@H]2C1 [Hederagenin] | -0.021 | -0.0988
19 | O=c1c(O[C@@H]2O[C@H](CO)[C@@H](O)[C@H](O)[C@H]2O[C@@H]2O[C@H](CO)[C@@H](O)[C@H](O)[C@H]2O)c(-c2ccc(O)c(O)c2)oc2cc(O)cc(O)c12 [Baimaside] | 0.0574 | 0.114
20 | COc1ccc2[nH]cc(CCNC(C)=O)c2c1 [Melatonin] | 0.0863 | 0.227
21 | CC[C@H](CC[C@@H](C)[C@H]1CC[C@H]2[C@@H]3CC=C4C[C@@H](O)CC[C@]4(C)[C@H]3CC[C@]12C)C(C)C [β-Sitosterol] | 0.038 | 0.098
22 | Oc1cc(O)c2c(c1)O[C@H](c1cc(O)c(O)c(O)c1)[C@H](O)C2 [(-)Epigallocatechin] | -0.0905 | -0.0527
